In PMC5540273 (PLoS ONE, 2017):

Tests used:
Settings in all cases: concentration: 1 μM, replicates: in singlicate; n = 1
STK36 = system: STK36
STK39 = system: STK39
SYK = system: SYK
SgK110 = system: SgK110
TAK1 = system: T1, TAK1
T1 construct: gene MAP3K7

TAOK1 = system: TAOK1
TAOK2 = system: TAOK2
TAOK3 = system: TAOK3
TBK1 = system: TBK1
TEC = system: TEC
TESK1 = system: TESK1
TGFBR1 = system: TGFBR1
TGFBR2 = system: TGFBR2
TIE1 = system: TIE1
TIE2 = system: T2, TIE2
T2 construct: gene TEK

TLK1 = system: TLK1
TLK2 = system: TLK2
TNIK = system: TNIK
TNK1 = system: TNK1
TNK2 = system: TNK2
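Note: KINOMEscan kinase panel screen.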

Row | SMILES | %Inh (STK36) | %Inh (STK39) | %Inh (SYK) | %Inh (SgK110) | %Inh (TAK1) | %Inh (TAOK1) | %Inh (TAOK2) | %Inh (TAOK3) | %Inh (TBK1) | %Inh (TEC) | %Inh (TESK1) | %Inh (TGFBR1) | %Inh (TGFBR2) | %Inh (TIE1) | %Inh (TIE2) | %Inh (TLK1) | %Inh (TLK2) | %Inh (TNIK) | %Inh (TNK1) | %Inh (TNK2)
1 | O=C(Nc1n[nH]c2nc(-c3ccc(O)cc3)ccc12)C1CC1 [SB-710363] | 15% | 18% | 25% | 0% | 21% | 98.9% | 79% | 95.9% | 19% | 0% | 0% | 0% | 0% | 0% | 11% | 18% | 0% | 95.1% | 0% | 0%
2 | COc1cc(Nc2nccc(-c3c(-c4cccc(NC(=O)c5c(F)cccc5F)c4)nn4ccccc34)n2)cc(OC)c1OC [GSK323521] | 19% | 8% | 28% | 0% | 28% | 0% | 0% | 0% | 3% | 21% | 36% | 0% | 17% | 67% | 46% | 6% | 0% | 0% | 0% | 1%
3 | O=C(O)C(F)(F)F.O=C(O)C(F)(F)F.O=c1[nH]ccc2nc(N[C@@H]3CCCNC3)nc(Nc3ccc(S(=O)(=O)N4CCOCC4)cc3)c12 [GSK2177277] | 26% | 90.6% | 93.1% | 95% | 99.9% | 99.8% | 82% | 99.5% | 90% | 38% | 0% | 32% | 0% | 66% | 0% | 94.3% | 98.2% | 99.5% | 73% | 26%
4 | O=C(Nc1n[nH]c2cc(-c3ccoc3)ccc12)C1CC1 [SB-738481] | 13% | 1% | 2% | 0% | 2% | 65% | 27% | 15% | 15% | 0% | 0% | 0% | 0% | 0% | 5% | 7% | 0% | 42% | 0% | 0%
5 | COCCOCCOc1cc2ncc3c4ccc(C#N)cc4[nH]c3c2cc1OC | 22% | 0% | 5% | 0% | 88% | 0% | 12% | 0% | 89% | 0% | 18% | 0% | 0% | 0% | 0% | 0% | 0% | 87% | 0% | 9%
6 | COC(=O)Nc1nc2cc(Oc3ccc(NC(=O)Nc4cc(C(F)(F)F)ccc4F)cn3)ccc2[nH]1.Cl.Cl [GW681170] | 0% | 3% | 16% | 0% | 79% | 0% | 0% | 0% | 19% | 0% | 10% | 0% | 0% | 93.1% | 98.6% | 11% | 0% | 0% | 0% | 0%
7 | CCCCc1nn2ncccc2c1-c1ccnc(Nc2ccc(N3CCN(C)CC3)cc2)n1 [GW684941] | 91.4% | 33% | 0% | 10% | 4% | 37% | 47% | 42% | 11% | 0% | 39% | 80% | 91% | 93.6% | 80% | 0% | 0% | 25% | 86% | 62%
8 | Cl.c1ccc(-c2ccc3c(Nc4ccc5[nH]ncc5c4)ccnc3c2)nc1 [GW440137] | 0% | 6% | 27% | 6% | 0% | 0% | 0% | 0% | 21% | 0% | 63% | 31% | 50% | 1% | 0% | 15% | 5% | 18% | 2% | 8%
9 | COc1cccc(C(=O)Nc2cccc(Oc3ccc4nc(NC(=O)C5CC5)cn4n3)c2)c1 | 0% | 0% | 12% | 0% | 0% | 34% | 58% | 0% | 48% | 9% | 0% | 0% | 40% | 84% | 67% | 4% | 0% | 54% | 48% | 5%
10 | c1ccc(-c2n[nH]cc2Nc2ccnc3ccccc23)nc1 [GW694077] | 0% | 8% | 16% | 0% | 91.6% | 66% | 21% | 10% | 0% | 0% | 11% | 5% | 56% | 0% | 0% | 0% | 0% | 42% | 0% | 1%
11 | COc1ccc(Nc2nccc(NCCNC(=O)c3cc4ccccc4s3)n2)cc1 [GSK1379896] | 0% | 3% | 2% | 24% | 0% | 0% | 0% | 0% | 2% | 0% | 0% | 0% | 0% | 0% | 0% | 0% | 0% | 0% | 0% | 4%
12 | Cc1occc1-c1ncc(OC[C@@H](N)Cc2c[nH]c3ccccc23)cc1-c1ccc2[nH]nc(C)c2c1.O=C(O)C(F)(F)F [GSK682037] | 0% | 15% | 0% | 0% | 97.9% | 97.7% | 36% | 83% | 0% | 0% | 19% | 0% | 0% | 18% | 0% | 0% | 0% | 97.2% | 15% | 0%
13 | C[C@@H](Oc1cc(-n2cnc3cc(-c4ccnc(NCCS(C)(=O)=O)c4)ccc32)sc1C(N)=O)c1ccccc1Cl [GSK907232] | 0% | 13% | 80% | 0% | 0% | 0% | 0% | 0% | 5% | 4% | 28% | 5% | 0% | 78% | 56% | 0% | 0% | 36% | 17% | 33%
14 | CC(C)(C)c1ccc2nccc(Nc3cccc(O)c3)c2c1 [GW856795] | 0% | 14% | 0% | 0% | 23% | 100% | 0% | 59% | 14% | 12% | 0% | 42% | 88% | 0% | 2% | 12% | 0% | 0% | 19% | 0%
15 | Clc1ccc(-c2nn3ncccc3c2-c2ccnc(Nc3ccc4c(c3)OCCO4)n2)cc1 [GW829116] | 79% | 0% | 0% | 11% | 0% | 0% | 19% | 0% | 19% | 0% | 11% | 46% | 23% | 24% | 0% | 0% | 0% | 31% | 46% | 0%
16 | CC(C)c1nc(-c2cccc(NS(=O)(=O)c3c(F)cccc3F)c2F)c(-c2ccnc(Nc3ccc(N4CCOCC4)nc3)n2)s1 [GSK2008607] | 100% | 48% | 85% | 0% | 76% | 10% | 71% | 19% | 51% | 85% | 100% | 86% | 77% | 91.2% | 99.1% | 22% | 0% | 63% | 100% | 99.6%
17 | O=C(Nc1ccccc1F)NC1CCN(c2ccnc(Nc3ccc(F)cc3)n2)CC1 [GSK1379800] | 0% | 0% | 0% | 0% | 0% | 0% | 0% | 0% | 8% | 0% | 17% | 36% | 0% | 6% | 7% | 0% | 0% | 0% | 0% | 15%
18 | Cc1ccc(C(=O)N2CC[C@@H](O)C2)cc1-n1c(C)cc(OCc2ccc(F)cc2F)c(Br)c1=O | 0% | 0% | 7% | 0% | 0% | 31% | 57% | 0% | 1% | 0% | 0% | 16% | 0% | 0% | 20% | 13% | 0% | 0% | 0% | 0%
19 | CCc1ccc(-c2ccc3c(c2)-c2c(cnn2C)S(=O)(=O)N3C)cc1 | 0% | 0% | 0% | 0% | 4% | 0% | 0% | 0% | 8% | 0% | 3% | 0% | 2% | 33% | 0% | 0% | 0% | 8% | 0% | 0%
20 | Nc1ncnc2c1nc(-c1ccccc1)n2-c1ccccc1 [SKF-97293] | 7% | 0% | 6% | 0% | 35% | 38% | 6% | 25% | 24% | 8% | 19% | 9% | 4% | 9% | 11% | 0% | 19% | 0% | 8% | 0%
